Rows were chosen to be rich in hits. Some 1.5% of all compounds tested hit in one or more screens of this group.
PV pol inh – inhibitors of poliovirus RNA polymerase binding and polymerization; P03300; poliovirus polymerase elongation, fluorescence polarization; hits give low values; 150,000 tested, 0.66% active; % elongation, % (compound at 16.7 µg/mL); in the data active = % elongation below about 90%
Target sequence (P03300 1749-2209 limits assumed): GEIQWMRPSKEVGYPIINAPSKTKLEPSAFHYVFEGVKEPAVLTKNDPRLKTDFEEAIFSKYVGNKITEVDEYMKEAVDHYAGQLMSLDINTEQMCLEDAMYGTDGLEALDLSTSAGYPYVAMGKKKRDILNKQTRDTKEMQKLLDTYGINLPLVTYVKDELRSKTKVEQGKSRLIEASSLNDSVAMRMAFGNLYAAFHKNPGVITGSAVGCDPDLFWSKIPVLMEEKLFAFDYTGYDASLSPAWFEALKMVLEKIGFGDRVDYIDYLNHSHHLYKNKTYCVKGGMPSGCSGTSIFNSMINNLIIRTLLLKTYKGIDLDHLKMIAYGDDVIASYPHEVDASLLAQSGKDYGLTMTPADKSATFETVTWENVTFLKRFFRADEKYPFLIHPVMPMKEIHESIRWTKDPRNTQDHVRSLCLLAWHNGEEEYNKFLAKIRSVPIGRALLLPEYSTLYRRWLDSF
Mtb MenB inh – blocks the Mycobacterium tuberculosis MenB enzyme; P9WNP5; MenB enzyme assay, absorbance read-out; inhibition, % (concentration not given with the values); 100,000 tested, 0.43% active; in the data active = inhibition above about 21%, passing the limit was not always enough
MbtI inh – MbtI salicylate synthase inhibition; purified MbtI enzyme, fluorescence intensity read-out; inhibition, % (test concentration not listed); 100,000 tested, 0.89% active; AID 493033; in the data active = inhibition mostly above about 56%, no sharp cut-off; inactive = mostly below about 77%
AID504770 – growth inhibitors of E. coli YBA685 in a screen for V. cholerae RctB (chromosome II replication) inhibitors; E. coli YBA685 rctB-dependent plasmid, OD600 growth, 3 h; hits give low values; AID 504770; 130,000 tested, 0.27% active; z-score (concentration not given with the values); in the data active = z-score below about -2, passing the limit was not always enough
Numbers without * were called inactive; i = inactive; nt = not tested or not shown; ! = not confirmed by another sample.

SMILES	PV pol inh	Mtb MenB inh	MbtI inh	AID504770
S=c1sc2ccccc2n1CN1CCOCC1	99.0	23.7	89.9*	-1.2
CCc1ccc2nc(N(CCN(C)C)C(=O)C3COc4ccccc4O3)sc2c1 (stereo not given)	102.0	8.9	2.1	0.55
Cc1ccc(S(=O)(=O)N(CCO)Cc2cc3cc(C)c(C)cc3[nH]c2=O)cc1	102.0	17.4	31.9	0.15
Cc1ccc(C(=O)NCC2CCCO2)cc1 (stereo not given)	102.0	8.2	5.0	0.7
N#CC(=S)Nc1ccc(F)cc1	85.0*	-9.0	6.8	-1.95
O=c1[nH]c(Nc2ccccc2)cc2ccccc12	76.0*	-16.6	65.3	-0.7
Sc1sccc1C=NC1CCCCC1	98.0	-206.0	98.8*	-0.45
CCN1CCN(C(=O)c2ccccc2F)CC1	102.0	nt	-6.1	2.15
CCOC(=O)c1cnn(C(N)=S)c1N	nt	nt	nt	-0.4
NC(=O)CC1C=CS(=O)(=O)C1 (stereo not given)	104.0	nt	-7.9	-0.3
COc1ccccc1CNC(=O)c1ccccc1SC	103.0	-33.8	59.5*	2.3
Cc1cccc(NC(=O)CSc2nnnn2-c2ccccc2)c1	nt	nt	nt	0.55
O=C(COC(=O)c1ccco1)NCC1CCCO1 (stereo not given)	99.0	35.4*	-3.4	0
COc1ccc(NC(=O)c2cc3ccc(O)cc3o/c2=N\O)cc1	101.0	32.1*	8.3	-0.15
CCc1ccc(NC(=O)C(C)n2nnc3sc(-c4ccccc4)cc3c2=O)cc1 (stereo not given)	79.0*	nt	nt	nt
CCOC(=O)N1CCc2c(sc(NC(=O)c3ccc(S(=O)(=O)N4CCOCC4)cc3)c2C(=O)N2CCOCC2)C1	101.0	-27.4	-4.5	2
O=c1[nH]c(CN2CCNCC2)nc2ccccc12	98.0	-9.6	-123.1	0.05
Cc1sc2ncnc(N)c2c1C	67.0*	-15.4	i	1.65
COCCn1c(C)cc(/C=N/n2c(-c3ccccc3C)n[nH]c2=S)c1C	82.0*	-36.9	95.7*	0.5
COC(=O)c1ccccc1NC(=O)c1ccc2c(c1)sc1nc(-c3ccc(OC)cc3)cn12	100.0	4.3	-2.7	-0.75
O=C1C=CC(=O)C(c2ccc(C(=O)O)cc2)=C1	97.0	-2.7	90.5*	0.2
O=C(Nc1sc2c(c1C(=O)NCc1ccco1)CCC2)c1cccs1	101.0	-5.1	2.4	0.3
Cc1noc(C)c1CSc1ccccc1C(=O)OC(C)C(=O)N1CCOCC1 (stereo not given)	102.0	-14.4	7.5	0.45
Cc1sc2nc[nH]c(=S)c2c1C	100.0	-65.0	57.3*!	-0.8
CC12CN(NC=O)C3(C#N)CC1CCC23C (stereo not given)	102.0	-17.0	2.2	1.7
SMILES	PV pol inh	Mtb MenB inh	MbtI inh	AID504770
CN(C)S(=O)(=O)c1ccc(C(=O)Oc2cc(=O)[nH]c3ccccc23)cc1	89.0*	-42.0	-152.0	0.2
ONC=NCc1ccccc1OC(F)(F)F	100.0	34.3*	6.5	-0.5
CCS(=O)(=O)c1ccc2oc(Nc3cc(C)cc(C)c3)nc2c1	103.0	-12.8	13.8	-0.5
COCc1cc(C(C)(C)C)nc(N)n1	nt	nt	nt	-0.55
C/C(=N\NC(N)=S)c1ccc(O)cc1	104.0	-23.7	31.9	-1.25
Cn1c(C2CC2)n[nH]c1=S	108.0	-51.8	17.4	2
CC(=O)c1ccc(NC(=O)C2=CC(c3ccc(C)cc3)=NS(=O)(=O)N2C)cc1	8.0*	nt	nt	nt
CCOC(=O)c1c(-c2ccccc2)csc1NC(=O)c1cc(-c2ccc(Br)cc2)on1	78.0*	nt	nt	nt
O=c1c(Cl)c(Nc2ccc(F)cc2)cnn1-c1ccccc1	84.0*	2.5	3.3	-0.4
S=C(NCc1ccccc1)NCC(c1cccnc1)N1CCOCC1 (stereo not given)	101.0	-33.2	-1.1	0.2
CCOc1ccc(NC(=O)c2c(NC(=O)c3ccncc3)sc3c2CCC(C(C)(C)C)C3)cc1 (stereo not given)	83.0*	nt	nt	nt
O=C(Cc1ccc(Cl)cc1)Nc1ccc2nn(-c3ccccc3)nc2c1	107.0	nt	nt	nt
CN(C(=O)/C=C/C(=O)O)c1ccccc1	94.0	20.5	-16.8	0
O=c1c(S(=O)(=O)c2ccccc2)c[nH]c2ccccc12	nt	nt	nt	-0.05
COc1ccc(NC(=O)CN(c2ccc(C)cc2)S(=O)(=O)c2cccs2)cc1OC	103.0	nt	nt	nt
CCc1c(C)sc(NC(=O)c2cc(-c3ccccc3)on2)c1C#N	83.0*	-11.4	nt	3.6
O=C(CSc1nc2ccccc2n1-c1ccccc1)N1CCCC1	101.0	nt	5.5	0
CC(=O)Nc1cccc(SSc2cccc(NC(C)=O)c2)c1	99.0	10.1	97.1*	-0.1
Cn1cnc2c(=O)oc3ccc(S(=O)(=O)N4CCN(c5ccccc5)CC4)cc3c21	105.0	nt	nt	nt
Oc1ccccc1OCc1nc2ccccc2s1	102.0	nt	51.8*	0
NC(=O)COc1ccc(/C=N/NC(=O)c2ccc(CN3CCOCC3)cc2)cc1	101.0	-4.7	9.3	-0.05
Cc1ccc(/C=C/C2=Cc3c(sc(N)c3C#N)C(C)(C)C2)o1	104.0	-42.5	88.7*	0.4
COc1cc2ccc(=O)oc2c(OC2OC(CO)C(O)C(O)C2O)c1O (stereo not given)	103.0	-36.0	nt	-0.15
CCOC(=O)C1CCN(c2nc(-c3cccc(Cl)c3)c3c(n2)-c2ccccc2OC3)CC1	100.0	2.6	i	0.95
O=C1CC2CCC(CN1)N2CC(=O)Nc1ccc(F)cc1 (stereo not given)	101.0	-26.0	-9.4	1.3
SMILES	PV pol inh	Mtb MenB inh	MbtI inh	AID504770
O=C(COC(=O)c1ccncc1)NCc1ccccc1	103.0	nt	-8.9	-3.5*
Cn1c(=O)c2cn(-c3ccccc3)cc2n(C)c1=O	nt	nt	nt	1.85
COC(=O)c1cc(=O)[nH]c(=S)[nH]1	81.0*	-28.9	87.7*	0.8
Cc1ccc(S(=O)(=O)N2CCOCC2)c(C)c1	103.0	2.1	0.7	-1.1
Cc1ccc2nc(SCC(N)=O)oc2c1	101.0	32.7*	3.2	0.65
Cc1ccc2nc(-c3cccc(NC(=O)C4CCCO4)c3)oc2c1 (stereo not given)	105.0	-23.8	i	0.35
CN(C)C(=O)CSc1nc2cc(S(=O)(=O)N3CCOCC3)ccc2o1	81.0*	-10.9	87.4*	-1
N#Cc1c(F)cccc1C(C#N)(c1ccccc1)N1CCOCC1 (stereo not given)	nt	nt	nt	0.2
CN(C)CCNc1ncnc2sc(-c3ccccc3)cc12	87.0*	-9.3	106.1	-1.05
COc1ccc(NC(=O)c2cc3ccc(O)cc3oc2=Nc2ccc(C(=O)O)cc2)cc1	107.0	-89.5	6.5	0
COC(=O)c1c(-c2cccs2)csc1NC(=O)c1cccc(Cl)c1	82.0*	nt	nt	nt
O=C1/C(=C/c2cc3ccccc3o2)CC/C1=C\c1cc2ccccc2o1	108.0	-20.4	2.8	-0.15
N#Cc1c(N2CCCC2=O)sc2c1CCCC2	nt	nt	nt	0.05
O=C1NC(=O)C2C3C=CC(O3)C12 (stereo not given)	99.0	11.6	76.9	-3.5*
N#CC1=C(S)NC(=O)C(C#N)C12CCCCC2 (stereo not given)	104.0	-29.6	91.0*	-0.35
COC(=O)c1c(NC(=S)NCc2ccco2)sc2c1CCC2	99.0	-11.0	60.8*	-0.7

Screens from PubChem BioAssay.
